Laboratory results published in the supplement of paper PMC6555819.

Tests used:
Experiment in all cases: PBM binding z-score (relative to random genomic background probes); higher = stronger binding; sequences stand for … in GC…GCGATTGACAGCGTAGAATGAAGG
[1] = tested on: FXR:RXRa (NR concentration 270 nM, RXRa partner concentration 90 nM)
In short: (§1)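 Random background probes are the reference for binding z-scores. These scores derive from regression-normalized fluorescence on custom Agilent 4×180K protein-binding microarrays incubated 1 h with ligand-free nuclear receptor dimers. Binding was detected with antibodies against each partner (one per run).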

[2] = tested on: LXRa:RXRa (NR concentration 270 nM, RXRa partner concentration 90 nM)
In short: as §1

[3] = tested on: LXRa homodimer (NR concentration 270 nM)
In short: as §1

[4] = tested on: LXRb:RXRa (NR concentration 270 nM, RXRa partner concentration 90 nM)
In short: as §1

[5] = tested on: LXRb homodimer (NR concentration 270 nM)
In short: as §1

[6] = tested on: PPARa:RXRa (NR concentration 270 nM, RXRa partner concentration 90 nM)
In short: as §1

[7] = tested on: PPARg:RXRa (NR concentration 180 nM, RXRa partner concentration 90 nM)
In short: as §1

[8] = tested on: PPARg:RXRa 270nM:90nM, anti-RXR (NR concentration 270 nM, RXRa partner concentration 90 nM)
In short: as §1

[9] = tested on: PPARg:RXRa 30nM:10nM, anti-RXR (NR concentration 30 nM, RXRa partner concentration 10 nM)
In short: as §1

[10] = tested on: PPARg:RXRa 90nM:30nM, anti-RXR (NR concentration 90 nM, RXRa partner concentration 30 nM)
In short: as §1

Sequence | PBM binding z-score [1] | PBM binding z-score [2] | PBM binding z-score [3] | PBM binding z-score [4] | PBM binding z-score [5] | PBM binding z-score [6] | PBM binding z-score [7] | PBM binding z-score [8] | PBM binding z-score [9] | PBM binding z-score [10]
ATACCAAGGTAATCGTGAGGTCGTTGATACTAAC | 1.31 | 1.48 | 0.673 | 1.29 | 0.295 | 1.38 | 0.484 | 0.308 | -0.0613 | 0.22
TAGCCTGGGTCATGCGGGCCAGTATAGTGTCGGC | 3.19 | 1.79 | -0.665 | 1.03 | -0.444 | 3.4 | 2.12 | 2.48 | 0.16 | 1.54
TCTTGTAGACCAGCAGGTTAAGAAAGCTGGCCAA | 0.124 | 0.0452 | -0.542 | 0.0973 | -0.717 | 0.558 | -0.5 | 1.27 | 2.61 | 1.96
CCGAGTGGGGCATAAGGTTACCATAAGCCAGCCC | 0.498 | 1.86 | -0.512 | 0.83 | -1.04 | 2.05 | 2.19 | 3.09 | 1.06 | 2.66
CCTTACGGGTCACGGACAGGTTATAGCATTTGGA | 6.85 | 5.09 | 0.422 | 4.42 | 0.0189 | 6.01 | 6.38 | 6.56 | 3.37 | 5.44
GCTCGGAGCACAAGGTCAGAGCTTTGTCCGTAGA | 1.22 | 1.42 | -0.454 | 0.993 | -1.38 | 2.34 | 0.273 | 1.03 | -0.387 | 0.2
GCGACTGGGGCATCAGGAGGTTACCATAACTTAA | 0.0636 | 0.325 | 0.0698 | 0.842 | -1.05 | 1.7 | 1.35 | 1.26 | 0.00065 | 0.599
ACAGACAGGGGATGAAGGTAACTCAGGCTATCAT | 0.0429 | -0.217 | -0.0262 | 0.454 | 0.563 | 0.414 | 0.8 | -0.0093 | -0.0639 | -0.0825
CCTAGTTGCTCAAGGTCACACACGCTATAGGTAC | 4.3 | 4.59 | 4.23 | 3.72 | 1.6 | 3.98 | 2.13 | 2.77 | 0.986 | 1.95
AGACCGAGGGCAATGAGTTGATAGCACGGGTGGC | -0.192 | -0.0854 | -0.495 | -0.427 | -0.95 | 0.375 | 0.499 | -0.467 | -0.824 | -0.435
ACTATTAGTTGACTTAGGGCAGCCGATACGACGC | -0.0135 | -0.0603 | 0.0917 | -0.372 | 0.721 | -0.383 | 0.697 | 0.151 | -0.128 | 0.0745
CGAACGAGGGCATGAGTTGAAAGCAAATGCCGAT | 0.434 | 0.165 | -0.523 | 0.0977 | -0.959 | 1.85 | 1.37 | 1.83 | 0.552 | 1.12
TGAATGATGTTAAAGATCAGGGAACGTGGCGTCG | 0.0753 | 0.0362 | -0.207 | -0.167 | 0.281 | 0.925 | 1.32 | 2.98 | 1.82 | 2.49
GTACCAATGTGAATAGGTCGTTGATGAGTAGGCG | -0.0565 | -0.171 | -0.443 | -0.196 | -0.467 | 0.275 | 0.47 | -0.162 | -0.118 | -0.255
ATACCAAGGTGATCGTGAGGTCATTGATACTAAC | 4.13 | 4.22 | 4.81 | 3.53 | 0.748 | 3.62 | 1.7 | 1.98 | 0.601 | 1.25
CCTAGCTGGCCAGGGTCACTCAAGCATTTCGCTT | 1.96 | 1.65 | -0.664 | 1.94 | -1.02 | 2.99 | -0.0183 | 1.17 | -0.834 | -0.172
TCATATAGTTAAATGCTAGGTGAAAGTCCGATCT | 0.982 | 0.66 | 0.335 | 0.729 | 0.331 | 0.834 | 0.464 | 2.11 | 3.69 | 2.89
AGTCAAGGTTCACTAGGTAACGTAAGATTCAGCT | 3.03 | 3.03 | 0.713 | 1.93 | 0.445 | 3.59 | 4.38 | 4.46 | 1.58 | 3.65
CCTGCTAGGTTAATGGTCAGCTAAAGCAGCTCGC | -0.16 | 0.22 | -0.415 | 0.0198 | -0.231 | 0.798 | 1.47 | 3.16 | 0.835 | 2.53
ATCTCCAGGTAAAAGTTCAGTGAATCCCGAGGAT | 1.06 | 1.58 | 1.65 | 1.15 | 0.946 | 3.5 | 5.76 | 6.62 | 6.15 | 7.28
GCTAGCAGGCCTTTTGGGTCACTCAATGACGGGC | 0.126 | -0.171 | -0.408 | 0.187 | -1.11 | 0.992 | 0.209 | 0.00506 | -0.68 | -0.138
TCTCGGAGGACACGAAGGTCTGAGCTTTCCAGAG | -0.23 | -0.358 | -1.07 | -0.541 | -1.44 | 0.131 | -0.309 | 0.641 | 1.91 | 1.38
TTACCTAGGTGAAAGGTCGTTGATGCACGCCTTG | 3.04 | 2.96 | 0.393 | 2.74 | -0.415 | 5.66 | 10.4 | 9.22 | 9.2 | 10.2
